Screens: PubChem, National Center for Advancing Translational Sciences (NCATS)
Only some compounds are listed: those with a hit (about 5.7% of all), similar ones and a draw of the others.
HT1080 IDH1KD tx: kills HT-1080 cells with IDH1 knockdown; HT-1080 IDH1 knockdown viability, ATP luminescence, 48 h; Potency, µM (titrated, usually from 46.1 µM), without a hit: at the top dose activity, negative = toxicity, most hits filed as cytotoxic; actives 2% (n = 360,000);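 further: 0% = DMSO wells and -100% = cell-free medium wells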
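Using the IDH1-knockdown HT-1080 line run in the same batch and compound series as the NT line, viability after 48 h at 37 °C was determined by CellTiter-Glo luminescence and expressed as % activity.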
KB-V1 MDR tox: kills drug-selected multidrug resistant KB-V1 cells | KB-V1 MDR cells viability, CellTiter-Glo, 72 h | Potency, µM (top dose mostly 46.1 µM), most hits filed as cytotoxic | actives 3.4% (n = 400,000); further: nearly all actives have a fitted effect of over 60% in size
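KB-V1 MDR subline cells in DMEM (phenol-red free, 10% FBS) exposed to compounds in qHTS concentration series for 72 h at 37 degrees C. Viability read by CellTiter-Glo luminescence; concentration-effect curves fitted after normalization and correction.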
KB-3-1 cytotox: kills parental KB-3-1 adenocarcinoma cells; KB-3-1 viability, CellTiter-Glo ATP luminescence, 72 h; Potency, µM (titrated, usually from 46.1 µM), most hits filed as cytotoxic; actives 1.4% (n = 400,000); AID 1347075; further: nearly all actives have a fitted effect of over 60% in size
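Cytotoxicity in the drug-sensitive parental line KB-3-1 was scored as loss of CellTiter-Glo luminescence following 72 h incubation with compound. Values come from curve fitting of normalized concentration-response data.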
HT1080-NT tox: kills 2HG-producing HT-1080-NT fibrosarcoma cells; HT-1080-NT fibrosarcoma viability, CellTiter-Glo ATP luminescence, 48 h; Potency, µM (titrated, usually from 46.1 µM), inactives show at the highest dose activity, negative = less viability, usual class: cytotoxic; actives 1.6% (n = 360,000); AID 686970;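 further: NT is the 2HG producing partner of a matched IDH1 knockdown line; 0% = DMSO-treated cells and -100% = media-only wells without cells; nearly all actives have a fitted effect of over 55% in size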
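Read-out is CellTiter-Glo luminescence after 10 minutes at room temperature, following 48 hours' compound treatment of HT-1080-NT cells (750 cells/well, RPMI, 5% FBS, 37 degrees C).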
* hit, by the source's call; [ ] = another dose, or the depositor's remark. The call rests on the fitted dose curve; in most records, active means well fitted curve in the direction sought with a large enough effect; inconclusive means small, poorly fitted or top-dose-only effect, or another doubt; inactive means no such curve, though single readings can be large; an effect the other way counts as inactive or inconclusive. Unless noted, on the % scale 0 is the no-effect control and ±100 the full control effect; potency means the concentration at half of the fitted maximal effect.

Results for COc1ccc(NC(=O)CN(C)C(=O)C(NC(=O)c2ccco2)C(C)C)cc1 (stereo not drawn) ?
HT1080 IDH1KD tx: 3%; KB-V1 MDR tox: inactive; KB-3-1 cytotox: inactive; HT1080-NT tox: -2%

Results for O=C(c1cc(-c2cccnc2)nc2ccccc12)N1CCN(S(=O)(=O)c2ccc(Cl)s2)CC1 ?
HT1080 IDH1KD tx: 0%; KB-V1 MDR tox: 9.2µM*; KB-3-1 cytotox: inactive; HT1080-NT tox: -14%

How did O=[N+]([O-])c1cccc(SSc2cccc([N+](=O)[O-])c2)c1 do in these assays?
HT1080 IDH1KD tx: 18µM*; KB-V1 MDR tox: inactive; KB-3-1 cytotox: inactive; HT1080-NT tox: 18µM*

How did COc1cc(C(=O)NC(C)C2CC3CCC2C3)ccc1OC(F)F (stereo not drawn) do in these assays?
HT1080 IDH1KD tx: -12%; KB-V1 MDR tox: 21µM*; KB-3-1 cytotox: inactive; HT1080-NT tox: 0%

Results for O=C(COc1ccc(Cl)cc1Br)NCC(c1ccco1)N1CCCC1 (stereo not drawn) ?
HT1080 IDH1KD tx: -13%; KB-V1 MDR tox: 5.8µM*; KB-3-1 cytotox: inactive; HT1080-NT tox: -10%

How did Cc1ccccc1CN1[C@H]2CCCC[C@@H]2OCCS1(=O)=O do in these assays?
KB-V1 MDR tox: inconclusive; KB-3-1 cytotox: inactive

Results for CCOc1ccc(NC(=O)c2nc(S(=O)(=O)Cc3ccc(C)cc3)ncc2Cl)cc1 ?
KB-V1 MDR tox: inactive; KB-3-1 cytotox: inconclusive

Results for CCc1ccc(OCC(=O)NC(NC(=S)Nc2ccccc2OC)C(Cl)(Cl)Cl)cc1 (stereo not drawn) ?
HT1080 IDH1KD tx: -14%; KB-V1 MDR tox: inconclusive; KB-3-1 cytotox: inconclusive; HT1080-NT tox: -10%

How did CCN(CC(=O)Nc1ccc(OC)cc1)C(=O)Cc1coc2cc(C)c(C)cc12 do in these assays?
HT1080 IDH1KD tx: -7%; KB-V1 MDR tox: 16µM*; KB-3-1 cytotox: inactive; HT1080-NT tox: -1%

Results for Cc1ccc(C(=O)CSc2nnc(-c3cccnc3)n2N)cc1 ?
HT1080 IDH1KD tx: inconclusive; KB-V1 MDR tox: 7.3µM*; KB-3-1 cytotox: inconclusive; HT1080-NT tox: inconclusive

Results for CC(C)(C)c1ccc(N/N=C(\C#N)S(=O)(=O)C(C)(C)C)cc1 ?
HT1080 IDH1KD tx: inconclusive; KB-V1 MDR tox: inconclusive; KB-3-1 cytotox: inconclusive; HT1080-NT tox: 23µM*

How did COc1ccc(Cl)cc1NC(=O)c1c(NCc2ccc(C)o2)sc2c1CCC(C)C2 (stereo not drawn) do in these assays?
KB-V1 MDR tox: inactive; KB-3-1 cytotox: inactive

What do the screens show for `COc1cccc(CN2C(=O)c3ccccc3Sc3ccc(C(=O)N(C)Cc4ccccc4)cc32)c1`?
KB-V1 MDR tox: inactive; KB-3-1 cytotox: inactive

How did COc1ccccc1NC(=O)CSCc1cc(=O)c2cccc(Cl)c2[nH]1 do in these assays?
KB-V1 MDR tox: inactive; KB-3-1 cytotox: inactive

What do the screens show for `O=C1CN(C(=O)c2cc(Br)c(Br)s2)c2ccccc2N1`?
HT1080 IDH1KD tx: 21µM*; KB-V1 MDR tox: inconclusive; KB-3-1 cytotox: inconclusive; HT1080-NT tox: inconclusive

What do the screens show for `CC1(C(=O)Nc2ccc(Cl)cc2)Cc2c(-c3cccc(C(N)=O)c3)ccnc2O1` (stereo not drawn)?
HT1080 IDH1KD tx: 4.6µM*; KB-V1 MDR tox: inconclusive; KB-3-1 cytotox: inconclusive; HT1080-NT tox: inconclusive

What do the screens show for `COC(=O)c1cc(OC)c(OC)cc1NC(=O)c1ccc2c(c1)CCN2S(=O)(=O)c1ccccc1`?
KB-V1 MDR tox: inactive; KB-3-1 cytotox: inactive

How did Cc1nc2ccccc2n1/N=C/c1ccc([N+](=O)[O-])s1 do in these assays?
HT1080 IDH1KD tx: inconclusive; KB-V1 MDR tox: 12µM*; KB-3-1 cytotox: inconclusive; HT1080-NT tox: inconclusive

How did CCCCn1cc(S(=O)(=O)c2ccc(Cl)cc2)c(=O)c2cc(F)c(N3CCCCC3)cc21 do in these assays?
KB-V1 MDR tox: inactive; KB-3-1 cytotox: inactive

Results for O=c1c2ccccc2nc(SCc2cccc(F)c2)n1-c1cccc(S(=O)(=O)N2CCCC2)c1 ?
HT1080 IDH1KD tx: 8%; KB-V1 MDR tox: 3.3µM*; KB-3-1 cytotox: inactive; HT1080-NT tox: 3%

Results for COc1ccc(NC(=O)C(Cl)=C(Cl)Cl)cn1 ?
HT1080 IDH1KD tx: 23µM*; KB-V1 MDR tox: inconclusive; KB-3-1 cytotox: inconclusive; HT1080-NT tox: 16µM*

Results for CCCCCCCCCC[n+]1ccc(/C=C/c2c(C)[nH]c3ccccc23)cc1 ?
KB-V1 MDR tox: inconclusive; KB-3-1 cytotox: 1.3µM*

Results for CC(=O)OCON[N+]([O-])=NC(C)C ?
KB-V1 MDR tox: inactive; KB-3-1 cytotox: inactive

What do the screens show for `CN(C)S(=O)(=O)Oc1ccsc1C(=O)Nc1cccc(Cl)c1`?
HT1080 IDH1KD tx: 0%; KB-V1 MDR tox: 21µM*; KB-3-1 cytotox: inconclusive; HT1080-NT tox: -6%

Results for COc1cccc(-c2nc(SCc3cccc(Br)c3)n3[nH]c(=O)cc3n2)c1 ?
KB-V1 MDR tox: inconclusive; KB-3-1 cytotox: inactive

Results for CCNC(=S)N/N=C/c1cc(C)ccc1C ?
HT1080 IDH1KD tx: 8%; KB-V1 MDR tox: inactive; KB-3-1 cytotox: inactive; HT1080-NT tox: 13%

What do the screens show for `Nc1ncnc2c1c(-c1ccc(Oc3ccccc3)cc1)cn2C1CCCC1`?
HT1080 IDH1KD tx: 21µM*; KB-V1 MDR tox: inconclusive; KB-3-1 cytotox: inactive; HT1080-NT tox: 23µM*

What do the screens show for `CC1=C(C(=O)Nc2ccc(CC(=O)NCc3ccc(OC(C)C)cc3)cc2)SCCO1`?
HT1080 IDH1KD tx: inconclusive; KB-V1 MDR tox: inconclusive; KB-3-1 cytotox: 0.37µM*; HT1080-NT tox: inconclusive

What do the screens show for `CN(C)c1ccc(-c2n[nH]c(=S)n2-c2ccccc2)cc1`?
HT1080 IDH1KD tx: -4%; KB-V1 MDR tox: inactive; KB-3-1 cytotox: inactive; HT1080-NT tox: 0%

Results for CC(CC(=O)Nc1ccc2c(c1)c(=O)n(C)n2-c1ccc2ccccc2c1)C(F)(F)F (stereo not drawn) ?
HT1080 IDH1KD tx: inconclusive; KB-V1 MDR tox: 5.8µM*; KB-3-1 cytotox: 5.8µM*; HT1080-NT tox: inconclusive

What do the screens show for `C#Cc1cccc(Nc2nc(NC(C)C)nc3ccsc23)c1`?
HT1080 IDH1KD tx: 21µM*; KB-V1 MDR tox: inconclusive; KB-3-1 cytotox: inactive; HT1080-NT tox: inconclusive

What do the screens show for `CNC(=O)CC1C(=O)N(Cc2ccccc2)C(=S)N1NC(=O)c1cccc(F)c1` (stereo not drawn)?
HT1080 IDH1KD tx: -2%; KB-V1 MDR tox: 21µM*; KB-3-1 cytotox: inactive; HT1080-NT tox: -1%

How did O=C(COC(=O)C1(c2ccc(F)cc2)CCCC1)N1CCc2ccccc21 do in these assays?
HT1080 IDH1KD tx: -2%; KB-V1 MDR tox: 21µM*; KB-3-1 cytotox: inactive; HT1080-NT tox: -3%

Results for Cc1cccc(C(=O)NCCc2nc3ccccc3n2Cc2ccc(Cl)cc2)c1 ?
KB-V1 MDR tox: 10µM*; KB-3-1 cytotox: inconclusive

Results for COc1ccc(CNc2ccc3c(c2)ncn3-c2ccccc2OC)cc1 ?
HT1080 IDH1KD tx: -18%; KB-V1 MDR tox: 16µM*; KB-3-1 cytotox: inactive; HT1080-NT tox: -9%
